For 5 compounds, composite z-score and z-score results are on record in PubChem BioAssay.

Each structure is given as a SMILES string. Active and inactive are the calls of the source. Unless noted, the rule behind the calls is not given here.

For assay [1], the system named is Wnt5a (protein binding on small-molecule microarray). Nature of the assay: small molecules binding Wnt5a protein – biophysical, small-molecule microarray, 635/667 nm fluorescence, primary screen (AID 1142).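 Note: fluorescence read at 667 nm with signal to noise per printed feature.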 The settings on record: 635 nm fluorescence, higher = more signal.
Assay [2] can be described thus: ATP-based viability of Huh7 replicon cells – cell-based, CellTiter-Glo luminescence, basal, 48 h, cytotoxicity control for HCV replication inhibitor project, primary screen (AID 1143).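 Note: Huh7 hepatoma cells carrying a hepatitis C replication reporter with no stimulus; test concentration not given here.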 The settings on record: higher = more signal, called active from +8 up or from −8 down. For orientation: In antiviral work, replicon cells carry a viral genome segment that copies itself.

Assay [3] can be described thus: Pseudomonas biofilm growth suppression – PAO1 strain, BacTiter-Glo luminescence, LB-PBS, primary screen (AID 1144). The conditions noted are these: P. aeruginosa PAO1 biofilm, 12 h, higher = more signal.
A short description of assay [4]: basal CRE-LacZ reporter activity in PC12 – cell-based, unstimulated, primary screen (AID 1145). The settings on record: no forskolin, luminescence, 4.5 h, higher = more signal, called active from +8 up or from −8 down.
A short description of assay [5]: forskolin-driven CRE-LacZ activity in PC12 – cell-based, CRE-LacZ reporter, forskolin-stimulated, primary screen (AID 1146).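 Note: PC12 cells with 6xCRE LacZ reporter stimulated by forskolin 10 µM; beta-galactosidase reporter signal reflecting CREB driven transcription.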 The settings on record: luminescence, 4.5 h, higher = more signal, called active from +8 up or from −8 down.
Assay [6] has as its target Streptavidin (Streptomyces avidinii) (UniProt P22629). Nature of the assay: compounds binding control protein streptavidin – biophysical, small-molecule microarray, 635/667 nm fluorescence, artefact control for SMM compound annotation, primary screen (AID 1147).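 Note: signal reflects streptavidin binding to arrayed compounds as a control protein.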 The conditions noted are these: higher = more signal.
The nature of assay [7]: probe aInhba binding on compound microarray – biochemical, small-molecule microarray, 635/667 nm fluorescence, primary screen (AID 1148).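 Note: score merges 667nm spot fluorescence with signal-to-noise for antibody binding to printed compounds.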 The conditions noted are these: higher = more signal.
The target in assay [8] is Torsin-1A (Homo sapiens) (UniProt O14656). Nature of the assay: TOR1A wild-type binding on microarray – cell lysate, small-molecule microarray, lysate, 635/667 nm, primary screen (AID 1149). The conditions noted are these: COS7 hTOR1A-WT lysate, 635 nm fluorescence, higher = more signal.
Torsin-1A (Homo sapiens), sequence (O14656 whole entry, looked up): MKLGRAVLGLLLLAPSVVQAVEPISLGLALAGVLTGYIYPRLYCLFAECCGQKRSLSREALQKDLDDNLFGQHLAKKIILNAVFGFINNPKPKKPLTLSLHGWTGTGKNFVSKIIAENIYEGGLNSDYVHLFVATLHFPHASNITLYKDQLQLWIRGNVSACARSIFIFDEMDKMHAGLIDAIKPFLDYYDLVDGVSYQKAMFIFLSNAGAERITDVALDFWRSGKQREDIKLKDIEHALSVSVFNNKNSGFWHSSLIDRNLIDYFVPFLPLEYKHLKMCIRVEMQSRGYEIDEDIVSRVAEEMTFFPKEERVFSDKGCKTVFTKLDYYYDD
Assay [9] shares this target. Nature of the assay: torsin A mutant lysate binding on microarrays – cell lysate, small-molecule microarray, COS7 lysate, 635/667 nm fluorescence, primary screen (AID 1150).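 Note: score pools 667 nm emission and signal to noise measuring lysate protein binding.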 The settings on record: COS7 hTOR1A mutant lysate, 635 nm fluorescence, higher = more signal.
Assay [10] concerns Sonic hedgehog protein (Shh). Nature of the assay: Sonic hedgehog microarray binding compounds – biochemical, small-molecule microarray, 635/667 nm fluorescence, primary screen (AID 1151).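 Note: Shh protein binding to compounds spotted on small-molecule microarray slides; score combines spot fluorescence intensity with signal-to-noise across triplicate slides.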 The conditions noted are these: 635 nm fluorescence, higher = more signal.
Assay [11] is described as follows: optical density shifts of acrAB sulA E. coli – strain DRC41, OD650, 48 h, E. coli filamentation inducer project, primary screen (AID 1152).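 Note: E. coli MC1000 strain DRC41 lacking acrAB efflux pump and sulA.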 The conditions noted are these: higher = more signal, called active from +8 up or from −8 down.
Assay [12] is described as follows: probe aLefty1 binding on compound microarray – biochemical, small-molecule microarray, 635/667 nm fluorescence, primary screen (AID 1153).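 Note: score merges spot fluorescence with signal-to-noise ratio from the scanned slide images.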 The settings on record: higher = more signal.
The nature of assay [13]: plasmodial surface anion channel blockers, osmotic lysis – cell-based, P. falciparum Indochina, OD700, 1 h, primary screen (AID 1154). The conditions noted are these: P. falciparum Indochina infected RBC osmotic lysis, higher = more signal, called active from +8 up or from −8 down.
The nature of assay [14]: plasmodial surface anion channel blockers, osmotic lysis – cell-based, P. falciparum Indochina, OD700, 2 h, primary screen (AID 1155).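 Note: lysis reports solute entry through the parasite surface anion channel PSAC.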 The settings on record: P. falciparum Indochina infected erythrocytes, higher = more signal, called active from +8 up or from −8 down.
The nature of assay [15]: changes in parasitized red cell lysis, either direction – P. falciparum Indochina, OD700, 3 h, PSAC antagonist project, primary screen (AID 1156). The settings on record: P. falciparum-infected erythrocytes, osmotic lysis, higher = more signal, called active from +8 up or from −8 down.
Assay [16] in a line: plasmodial surface anion channel blockers, osmotic lysis – cell-based, P. falciparum Indochina, OD700, 18 h, primary screen (AID 1157). The conditions noted are these: P. falciparum Indochina infected erythrocytes, osmotic lysis OD700, 18 h; higher = more signal, called active from +8 up or from −8 down.
The nature of assay [17]: S6 kinase pathway phospho-S6 level changes – cell-based, A549, cytoblot, luminescence, serum-stimulated, primary screen (AID 1158).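 Note: serum-stimulated A549 lung adenocarcinoma cells; signal is phosphorylated S6 detected by cytoblot immunostaining with HRP secondary.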 The conditions noted are these: 5 h, higher = more signal.
Assay [18] has as its target NADPH oxidase 2 (Homo sapiens) (UniProt P04839). Nature of the assay: compounds shifting NOX2 Amplex Red fluorescence – cell-based, HEK293-NOX2, PMA-stimulated, NOX inhibitor project, primary screen (AID 1159). Note: test concentration not given here. The conditions noted are these: 45 min, higher = more signal, called active from +8 up or from −8 down.
In assay [19] the target is NADPH oxidase 4 (Homo sapiens) (UniProt Q9NPH5). Nature of the assay: compounds shifting NOX4 Amplex Red fluorescence – cell-based, HEK293-NOX4, tetracycline-induced, NOX inhibitor project, primary screen (AID 1160). The conditions noted are these: HEK293-NOX4, Amplex Red H2O2 fluorescence, 45 min; higher = more signal, called active from +8 up or from −8 down.
NADPH oxidase 4 (Homo sapiens), sequence (Q9NPH5 whole entry, looked up): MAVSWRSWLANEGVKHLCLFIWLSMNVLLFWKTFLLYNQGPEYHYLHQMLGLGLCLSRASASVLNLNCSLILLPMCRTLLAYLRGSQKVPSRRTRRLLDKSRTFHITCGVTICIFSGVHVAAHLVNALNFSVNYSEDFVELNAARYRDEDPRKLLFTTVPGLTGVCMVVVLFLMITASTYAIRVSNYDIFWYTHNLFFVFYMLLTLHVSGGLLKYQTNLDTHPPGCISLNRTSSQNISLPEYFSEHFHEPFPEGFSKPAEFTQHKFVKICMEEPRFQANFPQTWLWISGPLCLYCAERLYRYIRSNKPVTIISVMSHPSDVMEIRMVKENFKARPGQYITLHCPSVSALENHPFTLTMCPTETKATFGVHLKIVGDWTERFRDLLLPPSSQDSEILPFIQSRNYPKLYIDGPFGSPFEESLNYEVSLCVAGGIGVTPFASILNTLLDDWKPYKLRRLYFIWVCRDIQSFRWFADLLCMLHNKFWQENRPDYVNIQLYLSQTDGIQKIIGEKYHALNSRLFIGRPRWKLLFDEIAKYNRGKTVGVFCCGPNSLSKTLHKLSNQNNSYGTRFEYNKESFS
The target in assay [20] is NADPH oxidase 5 (Homo sapiens) (UniProt Q96PH1). Nature of the assay: compounds shifting NOX5 Amplex Red fluorescence – cell-based, HEK293-NOX5, NOX inhibitor project, primary screen (AID 1161). The settings on record: HEK293-NOX5, ionomycin, 45 min, higher = more signal.
NADPH oxidase 5 (Homo sapiens), sequence (Q96PH1 whole entry, looked up): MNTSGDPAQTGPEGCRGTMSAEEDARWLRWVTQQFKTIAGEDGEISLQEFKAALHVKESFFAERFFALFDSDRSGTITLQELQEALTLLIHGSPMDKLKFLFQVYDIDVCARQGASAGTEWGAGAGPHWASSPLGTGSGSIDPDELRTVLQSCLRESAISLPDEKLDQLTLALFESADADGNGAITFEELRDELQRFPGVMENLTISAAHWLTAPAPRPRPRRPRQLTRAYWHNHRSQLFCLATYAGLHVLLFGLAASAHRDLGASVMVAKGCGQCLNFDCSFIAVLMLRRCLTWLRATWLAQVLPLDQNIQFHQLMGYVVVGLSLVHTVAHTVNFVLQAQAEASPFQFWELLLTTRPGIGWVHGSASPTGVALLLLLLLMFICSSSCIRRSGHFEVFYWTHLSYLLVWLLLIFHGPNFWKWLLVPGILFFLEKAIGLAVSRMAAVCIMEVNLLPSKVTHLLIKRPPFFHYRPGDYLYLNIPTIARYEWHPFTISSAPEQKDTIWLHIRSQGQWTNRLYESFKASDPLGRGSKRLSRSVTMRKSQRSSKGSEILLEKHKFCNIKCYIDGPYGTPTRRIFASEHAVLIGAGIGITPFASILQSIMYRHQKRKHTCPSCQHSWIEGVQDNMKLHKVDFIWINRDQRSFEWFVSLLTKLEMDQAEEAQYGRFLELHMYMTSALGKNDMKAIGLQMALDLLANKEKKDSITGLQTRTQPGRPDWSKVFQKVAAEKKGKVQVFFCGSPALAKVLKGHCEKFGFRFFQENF

Streptavidin (Streptomyces avidinii), sequence (P22629 whole entry, looked up): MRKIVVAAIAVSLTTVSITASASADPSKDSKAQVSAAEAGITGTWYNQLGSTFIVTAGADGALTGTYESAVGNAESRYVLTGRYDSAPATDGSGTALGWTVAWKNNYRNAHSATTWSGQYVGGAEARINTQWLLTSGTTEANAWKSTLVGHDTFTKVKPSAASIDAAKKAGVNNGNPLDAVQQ
NADPH oxidase 2 (Homo sapiens), sequence (P04839 whole entry, looked up): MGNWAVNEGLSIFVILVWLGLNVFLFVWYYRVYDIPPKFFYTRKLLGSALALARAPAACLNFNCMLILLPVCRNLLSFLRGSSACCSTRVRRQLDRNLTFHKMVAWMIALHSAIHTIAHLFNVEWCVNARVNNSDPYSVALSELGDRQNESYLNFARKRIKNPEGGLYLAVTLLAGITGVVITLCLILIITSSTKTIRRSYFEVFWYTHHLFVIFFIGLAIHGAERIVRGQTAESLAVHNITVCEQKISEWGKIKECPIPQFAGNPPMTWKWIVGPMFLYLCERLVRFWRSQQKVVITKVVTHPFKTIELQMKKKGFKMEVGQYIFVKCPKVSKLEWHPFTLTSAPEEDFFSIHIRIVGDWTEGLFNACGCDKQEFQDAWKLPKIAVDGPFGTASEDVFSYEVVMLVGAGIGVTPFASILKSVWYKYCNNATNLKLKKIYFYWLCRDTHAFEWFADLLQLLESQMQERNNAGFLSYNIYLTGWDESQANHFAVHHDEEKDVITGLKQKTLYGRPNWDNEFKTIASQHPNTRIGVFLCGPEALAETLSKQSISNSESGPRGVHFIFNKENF

Regarding `COCCOC(=O)N1C(=O)[C@@]2(c3cc(C#CCNC(N)=O)ccc31)[C@H](c1ccccc1OCCO)N1[C@H](c3ccccc3)[C@H](c3ccccc3)OC(=O)[C@H]1[C@@H]2C(=O)N1CCN(c2ncccn2)CC1`, the composite z-score in [1] came to 0.734; in assay [6], 0.29; in assay [7], 0.0497; with Torsin-1A (Homo sapiens) [8] it was 0.303; with Torsin-1A (Homo sapiens) [9], 0.923; in assay [10], 0.966. In assay [12], this compound yielded a composite z-score of 0.15. The z-score is -1.96 (inactive) in assay [2]; -0.897 (inactive) in assay [3]; -0.465 (inactive) in assay [4]; 2.16 (inactive) in assay [5]; 0.981 (inactive) in [11]; 2.11 (inactive) in assay [13]. For the same compound, the z-score in assay [14] is -0.313 (inactive); in assay [15] it was 0.793 (inactive); in assay [16] it was -2.06 (inactive); in [17] it was 2.82; in assay [18] it was 1.63 (inactive); in assay [19] it was 1.09 (inactive). Further, the z-score in assay [20] was -0.814.

In the case of `COc1ccc([Si](C)(C)[C@@H]2[C@@H](CC(=O)N3CCC[C@H]3CO)O[C@]3(C(=O)N(Cc4cccc(N5CCC5=O)c4)c4ccccc43)[C@H]2C)cc1`, the composite z-score in assay [1] was -0.071; in assay [6] it was 1.56; in [7], 0.3; in the assay with Torsin-1A (Homo sapiens) [8] it was 0.511; with Torsin-1A (Homo sapiens) [9], 0.413; in [10], 2. Also, the composite z-score in [12] stood at 0.792. In addition, the z-score is -3.38 (inactive) in assay [2]; -1.54 (inactive) in assay [3]; 0.772 (inactive) in assay [4]; -0.662 (inactive) in [5]; 0.313 (inactive) in assay [11]; 4.64 (inactive) in [13]. In addition, the z-score in assay [14] is 0.838 (inactive); in assay [15], -0.745 (inactive); in [16], 0.496 (inactive); in assay [17], -0.0355; in assay [18], 2.1 (inactive); in assay [19], 1.29 (inactive). For the same compound, in assay [20], the z-score stood at 4.02.

On to `CCOC(=O)CCN1C(=O)[C@H]2[C@H]3[C@H](O)[C@H](O)CC(=NOC[C@@H](O)COCc4ccco4)[C@H]3CC[C@H]2C1=O`, for which the composite z-score is -0.0068 in assay [1]; 0.0794 in assay [6]; -0.0627 in assay [7]; 0.291 in the assay with Torsin-1A (Homo sapiens) [8]; 0.18 with Torsin-1A (Homo sapiens) [9]; 0.856 in assay [10]. In addition, in assay [12], the composite z-score is -0.101. The z-score is -4.31 (inactive) in assay [2]; -0.284 (inactive) in assay [3]; 1.41 (inactive) in [4]; 0.749 (inactive) in [5]; -0.923 (inactive) in [11]; 0.73 (inactive) in assay [13]. In addition, the z-score in assay [14] was -1.31 (inactive); in [15], 0.318 (inactive); in [16], -2.76 (inactive); in assay [17], 0.141; in [18] it was -0.343 (inactive); in assay [19] it was 0.0781 (inactive). Also, in assay [20], the z-score was -0.498.

`CCOC(=O)[C@H](CC(C)C)NC(=O)CCC1CC(OC(=O)NCCc2ccc(F)cc2)CC2(CCCC(COC(=O)NCc3ccccc3)O2)O1` (stereo not given in full): the composite z-score was 0.371 in assay [1]; 0.255 in [6]; -0.226 in assay [7]; 1.47 in the assay with Torsin-1A (Homo sapiens) [8]; 0.154 in the assay with Torsin-1A (Homo sapiens) [9]; 1.86 in assay [10]. Also, in [12], the composite z-score was found to be 0.0536. Also, the z-score in assay [2] is -4.31 (inactive); in assay [3] it was -0.568 (inactive); in assay [4] it was 0.199 (inactive); in assay [5], 0.659 (inactive); in [11] it was -1.06 (inactive); in assay [13] it was 3.44 (inactive). The z-score in assay [14] was -1.22 (inactive); in assay [15], 1.39 (inactive); in assay [16], -1.42 (inactive); in assay [17] it was 1.78; in [18], -0.945 (inactive); in assay [19], -0.797 (inactive). Moreover, in [20], the z-score is -2.24.

As to `CN1C(=O)C2C=CC(C(O)C(c3ccccc3)c3ccccc3)N(NC(=O)OC(C)(C)C)C2C1=O` (stereo not given), the composite z-score in [1] is 0.843; in assay [6], 1.68; in assay [7], 0.72; with Torsin-1A (Homo sapiens) [8] it was -0.05; with Torsin-1A (Homo sapiens) [9], 0.848; in assay [10], -0.587. Further, the composite z-score in [12] was determined as 0.771. Also, the z-score is -0.0027 (inactive) in assay [2]; 0.417 (inactive) in assay [3]; -0.136 (inactive) in [4]; 0.0964 (inactive) in assay [5]; -1.41 (inactive) in assay [11]; 1.41 (inactive) in assay [13]. The z-score in assay [14] is 0.742 (inactive); in assay [15], -0.343 (inactive); in [16], 0.804 (inactive); in [17], -1.16; in assay [18], -0.343 (inactive); in assay [19] it was -4.7 (inactive). In assay [20], the z-score is -1.76.
